This note sets out measurements from PubChem BioAssay (Tox21).

Several values for one entry are separate records, joined by “and”; a condition that tells them apart may be missing. Equal entries are not always repeated. Inconclusive results are not listed. More than one record can exist for a structure, and the calls need not agree. Activity calls are given as the source filed them. Unless noted, the call rests on the fitted dose curve; in most records, active means well fitted curve in the direction sought with a large enough effect in the repeat runs; inconclusive means weak or mixed curves; inactive means no such curve, though single readings can be large; an effect the other way counts as inactive or inconclusive.

Assay [1] can be described thus: qHTS assay to identify small molecule antagonists of the glucocorticoid receptor (GR) signaling pathway - cell viability counter screen (AID 720693; further: nearly all actives have a fitted effect of over 55% in size; further: potency means the concentration at half of the fitted maximal effect). (In qHTS, concentration-response curves come from the screen itself.)
Assay [2] is described as follows: qHTS assay for identifying genotoxic compounds that show differential cytotoxicity against isogenic chicken DT40 cell lines with known DNA damage response pathways - wild type cell line (AID 743012). Further: nearly all actives have a fitted effect of over 60% in size. Further: potency means the concentration at half of the fitted maximal effect. The procedure, abridged: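 Quantitative HTS on parental DT40 cells: 40 h compound treatment at 37 C/5% CO2, with viability then determined by CellTiter-Glo luminescence. Values serve as the DNA repair-proficient reference for differential cytotoxicity.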

Assay [3] in a line: qHTS assay for identifying genotoxic compounds that show differential cytotoxicity against isogenic chicken DT40 cell lines with known DNA damage response pathways - Rev3 mutant cell line (AID 743014). Further: nearly all actives have a fitted effect of over 55% in size. Further: potency means the concentration at half of the fitted maximal effect.
The nature of assay [4]: qHTS assay to identify small molecule antagonists of the androgen receptor (AR) signaling pathway - cell viability counter screen (AID 743033; further: nearly all actives have a fitted effect of over 45% in size; further: potency means the concentration at half of the fitted maximal effect).
Assay [5] can be described thus: qHTS assay to identify small molecule antagonists of the thyroid receptor (TR) signaling pathway - cell viability counter screen (AID 743064). Further: nearly all actives have a fitted effect of over 50% in size. Further: potency means the concentration at half of the fitted maximal effect. Summed up:
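Plate GH3.TRE-Luc cells; incubate 4 h at 37 °C; add compound, then T3 to 1 nM final; incubate 23.5 h; add CellTiter-Fluor; incubate 30 min at 37 °C, 5% CO2; read fluorescence.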

Assay [6] in a line: qHTS assay for identifying genotoxic compounds that show differential cytotoxicity against isogenic chicken DT40 cell lines with known DNA damage response pathways - Rad54/Ku70 mutant cell line (AID 743015). Further: nearly all actives have a fitted effect of over 60% in size. Further: potency means the concentration at half of the fitted maximal effect.
The nature of assay [7]: qHTS assay to identify small molecule antagonists of the androgen receptor (AR) signaling pathway using the MDA cell line - cell viability counter screen (AID 743041; further: nearly all actives have a fitted effect of over 45% in size). Summed up:
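MDA-kb2 AR-luc human breast carcinoma cells (MMTV-luciferase, AR/GR responsive) were treated with compounds plus R1881 agonist for 16 h at 37 °C. Viability was read as CellTiter-Fluor fluorescence in the same wells as the reporter assay.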

The target of assay [8] is Androgen receptor (Homo sapiens) (UniProt P10275). Briefly: qHTS assay to identify small molecule agonists of the androgen receptor (AR) signaling pathway (AID 743036; active means well fitted activation curve with a large enough effect in the signal ratio in the repeat runs, with a control signal flat, not every such curve was filed as active; the % refers to the signal ratio). The procedure, abridged:
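Reporter line: GeneBLAzer AR-UAS-bla-GripTite (HEK293). Steps: plate cells, 4 h rest, add compounds, 16 h at 37C, add LiveBLAzer B/G substrate, 2 h at RT, read fluorescence.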

Assay [9] shares this target. Briefly: qHTS assay to identify small molecule agonists of the androgen receptor (AR) signaling pathway using the MDA cell line (AID 743040; further: nearly all actives have a fitted effect of over 20% in size). Summed up: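 MDA-kb2 breast carcinoma cells stably carrying an MMTV-driven luciferase reporter (AR- and GR-responsive) were seeded and held 5 h at 37C, 0% CO2, then exposed to compounds in DMSO for 16 h. Luminescence was read 30 min after ONE-Glo addition.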

Assay [10] has the same target. Briefly: qHTS assay to identify small molecule antagonists of the androgen receptor (AR) signaling pathway using the MDA cell line (AID 743042; further: nearly all actives have a fitted effect of over 55% in size; further: potency means the concentration at half of the fitted maximal effect). The procedure, abridged: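 MDA-kb2 cells (human breast carcinoma, stably carrying an MMTV-luciferase reporter responsive to AR and GR) were plated at 3,000 cells/well and preincubated 5 hr at 37C, then given compound plus R1881 agonist for 16 h. ONE-Glo luminescence was read.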

Chain of Androgen receptor (Homo sapiens) (P10275 whole entry, looked up): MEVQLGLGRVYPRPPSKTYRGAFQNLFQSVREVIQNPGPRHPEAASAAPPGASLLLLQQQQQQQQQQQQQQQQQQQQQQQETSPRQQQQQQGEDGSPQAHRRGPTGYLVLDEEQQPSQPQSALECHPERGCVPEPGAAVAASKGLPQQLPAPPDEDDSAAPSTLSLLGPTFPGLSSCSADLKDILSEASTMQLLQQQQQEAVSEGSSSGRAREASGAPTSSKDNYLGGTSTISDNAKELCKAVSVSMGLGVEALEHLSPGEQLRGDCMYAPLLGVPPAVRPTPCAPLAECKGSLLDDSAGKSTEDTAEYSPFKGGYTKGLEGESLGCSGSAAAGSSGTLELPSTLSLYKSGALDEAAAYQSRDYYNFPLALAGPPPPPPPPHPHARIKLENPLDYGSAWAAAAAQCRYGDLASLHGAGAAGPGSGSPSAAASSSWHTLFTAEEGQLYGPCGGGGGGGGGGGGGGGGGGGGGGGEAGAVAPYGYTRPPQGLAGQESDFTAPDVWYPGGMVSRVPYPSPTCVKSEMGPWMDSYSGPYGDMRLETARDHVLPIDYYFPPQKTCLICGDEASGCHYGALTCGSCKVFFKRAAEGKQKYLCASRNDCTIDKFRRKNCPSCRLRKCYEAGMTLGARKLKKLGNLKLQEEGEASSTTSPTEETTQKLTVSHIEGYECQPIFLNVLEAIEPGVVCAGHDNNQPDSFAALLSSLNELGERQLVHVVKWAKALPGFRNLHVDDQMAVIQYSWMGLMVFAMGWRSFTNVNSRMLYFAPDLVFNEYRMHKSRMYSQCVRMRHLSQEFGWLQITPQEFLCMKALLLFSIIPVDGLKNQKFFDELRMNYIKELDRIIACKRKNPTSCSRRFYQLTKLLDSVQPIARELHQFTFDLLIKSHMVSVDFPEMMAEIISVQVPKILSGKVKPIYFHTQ

In the case of `O=C(c1ccccc1)c1ccc(O)cc1O`, the Potency entry in assay [1], in [2], in [3], in [4] and in assay [5] was “inactive” in each case.
As to `Nc1ccc(S(=O)(=O)Nc2cnc3ccccc3n2)cc1`, the Potency entry in [1], in assay [2], in assay [3], in assay [6], in assay [4] and in assay [7] was “inactive” throughout. In addition, the Potency entry in assay [5] is “inactive”.
As to `O=C(Nc1ccc([N+](=O)[O-])cc1Cl)c1cc(Cl)ccc1O`, the Potency in [1] was 0.275 µM (active); in [2], 422 nM (active) and 770 nM (active); in assay [6] it was 473 nM (active) and 611 nM (active); in assay [4], 1.51 µM (active) and 436 nM (active).
Consider `OC[C@H]1O[C@@H]2O[C@H]3[C@H](O)[C@@H](O)[C@@H](O[C@H]4[C@H](O)[C@@H](O)[C@@H](O[C@H]5[C@H](O)[C@@H](O)[C@@H](O[C@H]6[C@H](O)[C@@H](O)[C@@H](O[C@H]7[C@H](O)[C@@H](O)[C@@H](O[C@H]8[C@H](O)[C@@H](O)[C@@H](O[C@H]1[C@H](O)[C@H]2O)O[C@@H]8CO)O[C@@H]7CO)O[C@@H]6CO)O[C@@H]5CO)O[C@@H]4CO)O[C@@H]3CO`, for which the Potency result in [1], in [2], in assay [3], in assay [6], in [4] and in assay [5] was “inactive” in each case.
Regarding `CCCCOCCOCCOCCO`, the Potency entry in assay [1], in assay [2], in assay [6] and in [4] was “inactive” each time.
For `Cc1ccc(C)c(O)c1C`, the Potency result in assay [1], in assay [2], in assay [6], in [4], in assay [9] and in assay [7] was “inactive” each time. Also, the Potency entry in assay [10] and in assay [5] was “inactive” in each case. The molecule was classed as inactive in [8].
On to `CCCC(=O)O`, for which the Potency result in [1], in assay [2], in assay [3], in [6], in assay [4] and in [5] was “inactive” in each case.
In the case of `CCCCOCCOCCO`, the Potency entry in assay [1], in assay [2], in [6] and in assay [4] was “inactive” in each case.
Turning to `O=S(=O)(O)c1ccc(O)cc1`, the Potency result in assay [1], in assay [2], in assay [3], in [6], in assay [4] and in [7] was “inactive” each time. Besides, the Potency result in [5] is “inactive”.
Turning to `COC(=O)CCC(=O)OC`, the Potency entry in assay [1], in assay [2], in [6], in assay [4] and in assay [7] was “inactive” in each case.
For the molecule `C#C[C@]1(O)CC[C@H]2[C@@H]3CCc4cc(OC)ccc4[C@H]3CC[C@@]21C`, the Potency result in assay [1], in assay [4], in assay [7] and in assay [5] was “inactive” in each case. In addition, the Potency in assay [2] is 5.31 µM (active) and 3.86 µM (active); in assay [3] it was 5.96 µM (active) and 4.86 µM (active); in assay [6], 6.68 µM (active) and 6.86 µM (active).
As to `Cc1cc2nc3c(=O)[nH]c(=O)nc-3n(C[C@H](O)[C@H](O)[C@H](O)CO)c2cc1C`, the Potency result in assay [1], in assay [2] and in [4] was “inactive” in each case. The Potency in [6] is 18.8 µM (active) and inactive.
As for `Cc1ncc[nH]1`, the Potency entry in [1], in assay [2], in assay [6], in assay [4] and in assay [7] was “inactive” throughout.
Consider `O=C(c1ccccc1)c1ccccc1O`, for which the Potency entry in assay [1], in [2], in assay [6], in [4], in assay [9] and in assay [7] was “inactive” each time. Further, the Potency result in assay [10] and in assay [5] was “inactive” each time. Further, the molecule was called inactive in assay [8].
Turning to `COc1c(Cl)c(Cl)c(Cl)c(Cl)c1Cl`, the Potency result in assay [1], in assay [2], in assay [3], in [6], in [4] and in assay [5] was “inactive” in each case.
As for `Cc1c(OCC(F)(F)F)ccnc1CS(=O)c1nc2ccccc2[nH]1` (configuration not stated), the Potency result in assay [1], in assay [2], in [4], in assay [7] and in assay [5] was “inactive” throughout. In assay [3], the Potency result was “inactive and 54.5 µM (active)”.
`c1ccc2cc(Nc3ccc(Nc4ccc5ccccc5c4)cc3)ccc2c1`: the Potency entry in [1], in [2], in assay [6], in assay [4], in assay [9] and in [7] was “inactive” throughout. The Potency result in assay [10] and in assay [5] was “inactive” in each case.
Take `OC(CCl)CCl`: the Potency result in assay [1], in assay [2], in assay [6], in assay [4] and in [7] was “inactive” in each case.
As for `O=Cc1ccccc1O`, the Potency result in assay [1], in assay [2], in [6], in assay [4] and in assay [7] was “inactive” throughout.
Turning to `Cc1[nH]c(=O)c(C#N)cc1-c1ccncc1`, the Potency entry in assay [1], in assay [2], in assay [3], in assay [6], in assay [4] and in assay [7] was “inactive” throughout. In addition, the Potency entry in [5] is “inactive”.
As for `O=C(/C=C/c1ccccc1)OCc1ccccc1`, the Potency entry in [1], in [4], in assay [7] and in [5] was “inactive” throughout. Further, the Potency entry in assay [2] is “inactive and 54.5 µM (active)”; in [3], “inactive and 38.6 µM (active)”; in assay [6], “inactive and 43.3 µM (active)”.
Take `CC(C)OC(=O)C(C)(C)Oc1ccc(C(=O)c2ccc(Cl)cc2)cc1`: the Potency entry in assay [1] and in assay [9] was “inactive” each time. For the same molecule, the Potency in assay [2] was 29.8 µM (active) and 12.2 µM (active); in [6] it was 15.4 µM (active); in [4], “inactive and 43.6 µM (active)”; in assay [10] it was “inactive and 48.6 µM (active)”. In addition, the outcome in assay [8] was inactive.
As for `CC(=O)Oc1ccccc1C(=O)Nc1ncc([N+](=O)[O-])s1`, the Potency in assay [1] was 11.2 µM (active); in assay [2], 13.3 µM (active); in [3] it was 10.6 µM (active) and 62.4 µM (active); in assay [6], 13.3 µM (active); in assay [4] it was “inactive and 7.06 µM (active)”; in [5] it was 29.8 µM (active) and 19.7 µM (active).
For `O=C1c2cccc(O)c2C(=O)c2c(O)cccc21`, the Potency entry in assay [1], in assay [2], in assay [3], in assay [6], in assay [4] and in [7] was “inactive” in each case. Further, the Potency result in [5] was “inactive”.
Take `S=C(NC1CCCCC1)NC1CCCCC1`: the Potency entry in assay [1], in [2] and in [5] was “inactive” each time. The Potency entry in assay [3] is “inactive and 61.1 µM (active)”; in assay [6], “inactive and 61.1 µM (active)”; in assay [4], 19.1 µM (active).
